Test results: PubChem BioAssay (EPA / NIEHS)
Results filed as inconclusive are left out. The source made the active and inactive calls. How the source made its calls: active means hit-call score of the fitted dose curve at least 0.9, where 1 is the maximum; inconclusive means response in the unintended direction; inactive means score below 0.9.

Columns and labels:
[1] = molecular target: human Sirtuin 1 (SIRT1), SIRT1 (gene 23411) (UniProt Q96EB6); assay: NVS_ENZ_hSIRT1: NovaScreen (NVS) Enzymatic Assay for human Sirtuin 1 (SIRT1) (AID 2283219)
Outline: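 Cell-free recombinant SIRT1 with a fluorescent substrate; substrate and product separated by electrophoretic mobility shift and read by fluorescence intensity, 1 h after dosing. Primary screen at 25 uM in duplicate; hits re-run in concentration-response up to 50 uM, relative to DMSO.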

[2] = molecular target: human Vascular Endothelial Growth Factor Receptor 3 (VEGFR3), FLT4 (gene 2324) (UniProt P35916); assay: NVS_ENZ_hVEGFR3: NovaScreen (NVS) Enzymatic Assay for human Vascular Endothelial Growth Factor Receptor 3 (VEGFR3) (AID 2283229)
Outline: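 Cell-free recombinant VEGFR3 kinase reaction with fluorescent substrate, read 1 h after dosing by electrophoretic mobility shift separation of substrate and product. Single-concentration duplicate screen at 25 uM, then concentration-response up to 50 uM; loss of activity versus DMSO.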

[3] = molecular target: human Vascular Endothelial Growth Factor Receptor 2 (VEGFR2), KDR (gene 3791) (UniProt P35968); assay: NVS_ENZ_hVEGFR2: NovaScreen (NVS) Enzymatic Assay for human Vascular Endothelial Growth Factor Receptor 2 (VEGFR2) (AID 2283230)
Outline: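 Cell-free recombinant VEGFR2 kinase, fluorescent substrate with electrophoretic mobility-shift separation; read 1 h after dosing. Screened at 25 uM in duplicate, hits to concentration-response up to 50 uM; loss-of-signal versus DMSO.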

[4] = molecular target: rat Adenylate Cyclase, Forskolin Stimulated, Adcy5 (gene 64532) (UniProt Q04400); assay: NVS_ENZ_rACFSKBinding: NovaScreen (NVS) Enzymatic Assay for rat Adenylate Cyclase, Forskolin Stimulated (AID 2283232)
Outline: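 Rat forebrain membrane preparation, cell-free, read 1 h after dosing by filter-based scintillation counting. Primary screen in duplicate at 25 uM; actives (e.g. ≥30% inhibition) rerun in concentration-response up to 50 uM; fit versus DMSO.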

[5] = molecular target: rat Acetylcholinesterase (AChE), Ache (gene 83817) (UniProt P37136); assay: NVS_ENZ_rAChE: NovaScreen (NVS) Enzymatic Assay for rat Acetylcholinesterase (AChE) (AID 2283233)
Outline: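 Rat brain membrane acetylcholinesterase activity measured colorimetrically 0.33 h after compound addition, loss of signal relative to DMSO. Primary screen in duplicate at 25 uM; actives re-run as concentration-response with 50 uM top concentration.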

[6] = molecular target: rat Monoamine Oxidase, MAO-B, Central (MAOBC), Maob (gene 25750) (UniProt P19643); assay: NVS_ENZ_rMAOBC: NovaScreen (NVS) Enzymatic Assay for rat Monoamine Oxidase, MAO-B, Central (MAOBC) (AID 2283238)
Outline: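 MAO-B activity in rat brain tissue preparation, cell-free, measured radiometrically by scintillation counting 1.17 h after dosing. Screened in duplicate at 25 uM; actives then in concentration-response up to 50 uM. Loss of signal versus DMSO scored.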

[7] = molecular target: rabbit Imidazoline 2 Central (I2C), CKB (gene 100009085) (UniProt P00567); assay: NVS_ENZ_rabI2C: NovaScreen (NVS) Enzymatic Assay for rabbit Imidazoline 2 Central (I2C) (AID 2283228)
Outline: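 Rabbit brain membranes, cell-free; readout by filter-based scintillation counting 1.5 hours after dosing, loss of signal vs DMSO. Initial duplicate test at 25 uM, then concentration-response with 50 uM top concentration.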

[8] = tested on: rat Monoamine Oxidase, MAO-A, Peripheral (MAOAP), gene 29253; assay: NVS_ENZ_rMAOAP: NovaScreen (NVS) Enzymatic Assay for rat Monoamine Oxidase, MAO-A, Peripheral (MAOAP) (AID 2283237)
Outline: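 Rat liver mitochondrial membranes served as the MAO-A source, with enzyme activity measured by radiometric scintillation counting 1.17 hours after dosing. Loss of signal was fitted against DMSO; primary screen used 25 uM in duplicate, follow-up used concentration series.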

[9] = molecular target: human Tropomyosin Receptor Kinase A (TRKA), NTRK1 (gene 4914) (UniProt P04629); assay: NVS_ENZ_hTrkA: NovaScreen (NVS) Enzymatic Assay for human Tropomyosin Receptor Kinase A (TRKA) (AID 2283224)
Outline: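 Recombinant human TrkA activity read after 1 h by fluorescence with electrophoretic mobility shift separating substrate and product. Primary screen in duplicate at 25 uM; actives were rerun in concentration-response up to 50 uM. Loss of signal versus DMSO.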

[10] = molecular target: human Tyrosine Protein Kinase Receptor Tie-2 (Tie2), TEK (gene 7010) (UniProt Q02763); assay: NVS_ENZ_hTie2: NovaScreen (NVS) Enzymatic Assay for human Tyrosine Protein Kinase Receptor Tie-2 (Tie2) (AID 2283225)
Outline: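 Recombinant human Tie2 kinase activity was read cell-free by fluorescence with electrophoretic mobility shift, 1 hour after dosing. The screen used 25 uM in duplicate, then concentration-response up to 50 uM. Signal loss was scored against DMSO.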

[11] = molecular target: sheep Cyclooxygenase-2 (Cox2), PTGS2 (gene 443460) (UniProt P79208); assay: NVS_ENZ_oCOX2: NovaScreen (NVS) Enzymatic Assay for sheep Cyclooxygenase-2 (Cox2) (AID 2283231)
Outline: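 Colorimetric absorbance read-out of COX activity, taken 0.66 hour post-dosing, using native protein from sheep placenta. Single-concentration duplicate screen (25 uM), then singleton concentration-response up to 50 uM for actives.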

[12] = molecular target: sheep Cyclooxygenase-1 (Cox1), PTGS1 (gene 443551) (UniProt P05979); assay: NVS_ENZ_oCOX1: NovaScreen (NVS) Enzymatic Assay for sheep Cyclooxygenase-1 (Cox1) (AID 2283239);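 further: actives reduce cyclooxygenase activity so potencies are for inhibitors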
Outline: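 Colorimetric enzyme readout using sheep seminal-vesicle cyclooxygenase-1, measured 0.66 h post-dosing. Single-concentration duplicates at 25 uM first, then concentration series for actives, with DMSO as baseline and plate controls.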

[13] = molecular target: rat Catechol-O-Methyl Transferase (COMT), Comt (gene 24267) (UniProt P22734); assay: NVS_ENZ_rCOMT: NovaScreen (NVS) Enzymatic Assay for rat Catechol-O-Methyl Transferase (COMT) (AID 2283235)
Outline: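 Cell-free enzyme activity with protein extracted from rat dorsal striatum, measured by HPLC with absorbance detection. Compounds screened at 25 uM in duplicate; actives then run in concentration-response up to 50 uM, loss of signal versus DMSO.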

[14] = molecular target: rat Constitutive Nitric Oxide Synthase (CNOS), Nos1 (gene 24598) (UniProt P29476); assay: NVS_ENZ_rCNOS: NovaScreen (NVS) Enzymatic Assay for rat Constitutive Nitric Oxide Synthase (CNOS) (AID 2283236)
Outline: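 Enzyme activity in rat brain membrane preparation, read 1 h after dosing by filter-based radiometric scintillation counting. Primary screen in duplicate at 25 uM; actives (e.g., ≥30% inhibition) then run in concentration-response up to 50 uM.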

[15] = molecular target: rat Monoamine Oxidase, MAO-B, Peripheral (MAOBP), Maob (gene 25750) (UniProt P19643); assay: NVS_ENZ_rMAOBP: NovaScreen (NVS) Enzymatic Assay for rat Monoamine Oxidase, MAO-B, Peripheral (MAOBP) (AID 2283242)
rat Monoamine Oxidase, MAO-B, Peripheral (MAOBP), Maob (gene 25750), sequence (P19643 whole entry, looked up): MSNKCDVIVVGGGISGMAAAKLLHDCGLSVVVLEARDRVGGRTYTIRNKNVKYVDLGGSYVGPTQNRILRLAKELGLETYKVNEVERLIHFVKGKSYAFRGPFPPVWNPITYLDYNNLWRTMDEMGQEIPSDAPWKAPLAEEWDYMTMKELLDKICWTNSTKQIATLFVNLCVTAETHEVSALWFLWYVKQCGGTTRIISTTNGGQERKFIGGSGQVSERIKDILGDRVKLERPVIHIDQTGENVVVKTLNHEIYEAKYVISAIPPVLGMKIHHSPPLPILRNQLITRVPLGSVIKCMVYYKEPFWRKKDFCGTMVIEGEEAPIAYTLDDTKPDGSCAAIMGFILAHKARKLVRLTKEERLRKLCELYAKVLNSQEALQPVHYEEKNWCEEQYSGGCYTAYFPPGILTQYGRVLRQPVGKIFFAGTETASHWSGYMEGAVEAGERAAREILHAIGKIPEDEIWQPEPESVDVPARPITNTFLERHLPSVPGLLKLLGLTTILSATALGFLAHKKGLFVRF

rat Monoamine Oxidase, MAO-B, Central (MAOBC), Maob (gene 25750), sequence (P19643 whole entry, looked up): as above
human Sirtuin 1 (SIRT1), SIRT1 (gene 23411), sequence (Q96EB6 whole entry, looked up): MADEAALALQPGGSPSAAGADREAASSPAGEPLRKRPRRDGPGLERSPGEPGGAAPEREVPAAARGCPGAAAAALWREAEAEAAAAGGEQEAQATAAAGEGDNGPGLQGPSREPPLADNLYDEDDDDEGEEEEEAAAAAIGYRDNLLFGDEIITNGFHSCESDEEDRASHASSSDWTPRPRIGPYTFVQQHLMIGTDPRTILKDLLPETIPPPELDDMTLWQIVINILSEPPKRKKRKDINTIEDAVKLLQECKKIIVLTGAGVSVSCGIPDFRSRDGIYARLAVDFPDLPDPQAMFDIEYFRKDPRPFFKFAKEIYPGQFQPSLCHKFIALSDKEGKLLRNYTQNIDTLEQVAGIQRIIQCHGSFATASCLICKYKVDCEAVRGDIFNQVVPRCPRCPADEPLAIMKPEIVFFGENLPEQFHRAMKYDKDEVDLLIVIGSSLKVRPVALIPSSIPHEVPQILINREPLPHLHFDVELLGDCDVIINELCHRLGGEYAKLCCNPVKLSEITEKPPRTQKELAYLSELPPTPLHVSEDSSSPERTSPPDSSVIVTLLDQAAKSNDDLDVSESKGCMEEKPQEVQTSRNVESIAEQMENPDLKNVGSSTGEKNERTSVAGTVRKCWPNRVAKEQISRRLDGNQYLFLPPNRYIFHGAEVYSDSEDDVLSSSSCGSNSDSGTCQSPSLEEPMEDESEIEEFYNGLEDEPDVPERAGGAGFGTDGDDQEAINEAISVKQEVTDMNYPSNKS
rat Acetylcholinesterase (AChE), Ache (gene 83817), sequence (P37136 whole entry, looked up): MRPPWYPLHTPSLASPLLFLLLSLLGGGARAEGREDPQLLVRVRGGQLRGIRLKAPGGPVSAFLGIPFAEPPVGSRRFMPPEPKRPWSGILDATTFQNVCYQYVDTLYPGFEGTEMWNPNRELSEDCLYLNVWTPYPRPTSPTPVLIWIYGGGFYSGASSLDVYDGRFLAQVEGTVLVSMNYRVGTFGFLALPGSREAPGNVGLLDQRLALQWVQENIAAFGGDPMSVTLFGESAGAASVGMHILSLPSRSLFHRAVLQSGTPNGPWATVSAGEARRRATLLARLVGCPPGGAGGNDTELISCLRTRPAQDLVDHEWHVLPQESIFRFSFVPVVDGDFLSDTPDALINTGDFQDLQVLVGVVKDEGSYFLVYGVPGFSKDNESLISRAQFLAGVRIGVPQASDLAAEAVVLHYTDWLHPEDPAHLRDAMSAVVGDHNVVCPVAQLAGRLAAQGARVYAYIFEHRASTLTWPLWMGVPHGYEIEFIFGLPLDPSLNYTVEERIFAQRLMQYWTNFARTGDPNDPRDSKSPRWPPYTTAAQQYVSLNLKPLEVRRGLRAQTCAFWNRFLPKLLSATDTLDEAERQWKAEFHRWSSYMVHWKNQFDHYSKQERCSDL
rabbit Imidazoline 2 Central (I2C), CKB (gene 100009085), sequence (P00567 whole entry, looked up): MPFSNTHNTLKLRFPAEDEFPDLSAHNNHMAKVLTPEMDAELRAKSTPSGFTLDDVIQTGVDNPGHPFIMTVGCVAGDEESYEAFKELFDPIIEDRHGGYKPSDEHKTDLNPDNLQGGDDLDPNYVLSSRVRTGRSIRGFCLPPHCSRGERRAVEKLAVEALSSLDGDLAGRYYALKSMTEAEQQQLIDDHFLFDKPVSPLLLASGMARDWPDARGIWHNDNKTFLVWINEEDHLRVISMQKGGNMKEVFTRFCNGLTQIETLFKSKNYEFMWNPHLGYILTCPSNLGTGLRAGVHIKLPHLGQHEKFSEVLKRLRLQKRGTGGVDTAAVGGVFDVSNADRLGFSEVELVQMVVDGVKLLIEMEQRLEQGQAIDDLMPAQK
human Vascular Endothelial Growth Factor Receptor 3 (VEGFR3), FLT4 (gene 2324), sequence (P35916 whole entry, looked up): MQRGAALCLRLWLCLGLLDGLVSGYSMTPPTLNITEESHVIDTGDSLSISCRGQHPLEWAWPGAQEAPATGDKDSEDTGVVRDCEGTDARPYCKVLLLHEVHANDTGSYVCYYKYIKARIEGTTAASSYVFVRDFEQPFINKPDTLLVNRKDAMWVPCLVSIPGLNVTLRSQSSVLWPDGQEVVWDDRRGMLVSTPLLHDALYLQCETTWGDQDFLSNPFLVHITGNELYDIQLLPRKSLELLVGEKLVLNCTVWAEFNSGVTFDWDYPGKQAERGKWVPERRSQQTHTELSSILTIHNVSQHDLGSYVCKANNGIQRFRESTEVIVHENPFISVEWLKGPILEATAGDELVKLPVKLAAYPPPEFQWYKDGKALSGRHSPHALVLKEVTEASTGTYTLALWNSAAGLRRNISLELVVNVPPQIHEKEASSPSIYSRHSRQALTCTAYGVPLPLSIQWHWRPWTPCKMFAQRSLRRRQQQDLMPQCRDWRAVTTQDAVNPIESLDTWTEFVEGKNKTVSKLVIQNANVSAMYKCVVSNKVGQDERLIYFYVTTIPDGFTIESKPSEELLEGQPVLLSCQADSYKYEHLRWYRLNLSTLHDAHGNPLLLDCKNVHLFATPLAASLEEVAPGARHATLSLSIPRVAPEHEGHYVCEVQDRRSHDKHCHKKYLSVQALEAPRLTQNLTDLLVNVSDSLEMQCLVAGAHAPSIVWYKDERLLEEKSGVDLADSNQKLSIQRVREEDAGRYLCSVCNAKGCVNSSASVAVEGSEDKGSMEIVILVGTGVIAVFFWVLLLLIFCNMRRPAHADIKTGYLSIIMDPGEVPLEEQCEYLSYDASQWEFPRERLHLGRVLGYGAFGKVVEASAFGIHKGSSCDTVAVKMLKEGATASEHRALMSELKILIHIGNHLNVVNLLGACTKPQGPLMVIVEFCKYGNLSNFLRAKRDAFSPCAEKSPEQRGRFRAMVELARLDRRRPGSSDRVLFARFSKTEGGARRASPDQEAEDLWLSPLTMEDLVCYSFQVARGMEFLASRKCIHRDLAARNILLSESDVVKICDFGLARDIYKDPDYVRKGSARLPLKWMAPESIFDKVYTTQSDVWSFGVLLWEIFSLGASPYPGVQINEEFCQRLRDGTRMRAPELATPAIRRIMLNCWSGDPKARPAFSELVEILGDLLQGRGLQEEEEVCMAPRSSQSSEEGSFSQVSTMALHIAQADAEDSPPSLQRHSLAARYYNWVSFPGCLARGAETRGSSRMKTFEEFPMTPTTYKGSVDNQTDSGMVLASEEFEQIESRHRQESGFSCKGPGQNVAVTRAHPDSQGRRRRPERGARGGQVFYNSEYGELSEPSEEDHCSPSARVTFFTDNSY
human Vascular Endothelial Growth Factor Receptor 2 (VEGFR2), KDR (gene 3791), sequence (P35968 whole entry, looked up): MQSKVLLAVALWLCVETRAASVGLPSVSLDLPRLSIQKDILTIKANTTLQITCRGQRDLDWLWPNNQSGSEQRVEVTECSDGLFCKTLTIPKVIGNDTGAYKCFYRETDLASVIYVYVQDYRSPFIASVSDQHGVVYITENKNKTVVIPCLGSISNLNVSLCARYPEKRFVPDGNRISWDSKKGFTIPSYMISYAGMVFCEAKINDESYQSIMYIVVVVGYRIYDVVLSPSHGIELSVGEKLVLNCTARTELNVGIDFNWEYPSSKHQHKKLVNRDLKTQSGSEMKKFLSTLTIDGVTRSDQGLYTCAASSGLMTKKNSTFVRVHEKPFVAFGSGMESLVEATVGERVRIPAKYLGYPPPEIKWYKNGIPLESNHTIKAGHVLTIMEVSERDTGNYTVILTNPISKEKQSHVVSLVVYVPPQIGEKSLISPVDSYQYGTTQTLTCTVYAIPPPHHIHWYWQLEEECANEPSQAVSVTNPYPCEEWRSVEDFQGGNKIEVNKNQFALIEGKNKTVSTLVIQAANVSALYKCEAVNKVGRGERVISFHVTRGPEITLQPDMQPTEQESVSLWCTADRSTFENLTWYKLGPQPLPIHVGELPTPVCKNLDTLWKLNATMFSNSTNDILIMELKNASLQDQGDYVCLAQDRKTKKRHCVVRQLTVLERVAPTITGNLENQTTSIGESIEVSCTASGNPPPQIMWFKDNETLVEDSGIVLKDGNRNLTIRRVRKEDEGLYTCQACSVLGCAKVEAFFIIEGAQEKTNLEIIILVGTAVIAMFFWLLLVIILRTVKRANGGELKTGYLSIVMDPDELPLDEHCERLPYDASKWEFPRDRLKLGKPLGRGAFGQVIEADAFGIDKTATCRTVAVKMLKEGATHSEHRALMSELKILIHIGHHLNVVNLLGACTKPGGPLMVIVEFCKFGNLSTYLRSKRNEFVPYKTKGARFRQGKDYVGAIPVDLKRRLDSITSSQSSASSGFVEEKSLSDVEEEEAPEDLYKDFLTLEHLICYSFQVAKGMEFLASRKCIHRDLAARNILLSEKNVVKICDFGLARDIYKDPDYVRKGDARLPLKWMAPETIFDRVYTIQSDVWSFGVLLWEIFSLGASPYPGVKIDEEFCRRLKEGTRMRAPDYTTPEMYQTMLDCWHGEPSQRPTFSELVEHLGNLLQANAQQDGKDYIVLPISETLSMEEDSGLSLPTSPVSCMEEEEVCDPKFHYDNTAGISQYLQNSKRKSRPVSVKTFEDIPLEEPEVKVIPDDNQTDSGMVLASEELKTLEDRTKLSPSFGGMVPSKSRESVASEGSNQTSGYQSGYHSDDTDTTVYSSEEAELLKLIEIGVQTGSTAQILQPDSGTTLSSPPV

N#Cc1c(Cl)c(Cl)c(Cl)c(C#N)c1Cl
outcome [1]: inactive | AC50 [2]: 38.7 µM (active) | outcome [3]: inactive | AC50 [4]: 25 µM (active) | outcome [5]: inactive

COP(=S)(OC)Oc1ccc([N+](=O)[O-])cc1
outcome [5]: inactive | outcome [6]: inactive

CNC(=O)Oc1cccc(N=CN(C)C)c1
AC50 [7]: 0.67 µM (active) | AC50 [5]: 12 µM (active) | outcome [8]: inactive

CC(C)(C)C(O)/C(=C\c1ccc(Cl)cc1Cl)n1cncn1 (stereo unspecified)
outcome [9]: inactive

O=C(NC(=O)c1c(F)cccc1F)Nc1ccc(OC(F)(F)C(F)OC(F)(F)F)c(Cl)c1 (stereo unspecified)
outcome [10]: inactive

COC(=O)c1ccccc1S(=O)(=O)NC(=O)N(C)c1nc(C)nc(OC)n1
outcome [6]: inactive

C#CCN1C(=O)COc2cc(F)c(N3C(=O)C4=C(CCCC4)C3=O)cc21
outcome [11]: inactive | AC50 [6]: 25 µM (active) | AC50 [12]: 1.11 µM (active)

CCC(C)Nc1c([N+](=O)[O-])cc(C(C)(C)C)cc1[N+](=O)[O-] (stereo unspecified)
outcome [1]: inactive

ClC1C(Cl)C(Cl)C(Cl)C(Cl)C1Cl (stereo unspecified)
outcome [1]: inactive

O=C(O)COc1ccc(Cl)cc1Cl
outcome [13]: inactive

O=[N+]([O-])/N=C1\NCCN1Cc1ccc(Cl)nc1
AC50 [7]: 11.4 µM (active)

O=C1c2ccccc2C(=O)N1SC(Cl)(Cl)Cl
AC50 [14]: 2.25 µM (active) | outcome [15]: inactive

CC(C)(C)C(O)C(Oc1ccc(Cl)cc1)n1cncn1 (stereo unspecified)
outcome [10]: inactive | outcome [2]: inactive | outcome [3]: inactive | outcome [12]: inactive
